A selection: hits, their analogues and other compounds. The true share with any hit is near 3.7%.
HTT cytoprotect: cytoprotection in Huntington HTT-Q103 PC12 cell model; PC12 HTT-Q103 induced, cytoprotection, ATP luminescence, 40 h; Potency, µM (doses to about 56.4 µM), for the others: cytoprotection (ATP increase), most hits filed as activators; hit rate 0.14% among 230,000; also: % of control where 0% means no effect; nearly all actives have a fitted effect of over 45% in size
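PC12 cells with ecdysone-inducible HTT exon 1 Q103-GFP, induced with 100 nM tebufenozide and co-treated with library compounds in a dose series (1536-well, 1500 cells/well). Cytoprotection read as ATP content by ATPlite luminescence.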
HttQ103 aggreg: inhibitors of mutant huntingtin aggregate formation in PC12 cells | PC12 HttQ103-GFP aggregates, Acumen cytometry, 40 h | Potency, µM (highest dose often 46.1 µM), for the others: at the top dose activity change, negative = inhibition, most hits filed as inhibitors | hit rate 1.1% among 220,000; also: % is scaled to controls: 0 for no effect and ±100 for the full control effect; nearly all actives have a fitted effect of over 60% in size
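Ecdysone-promoter PC12 model expressing HTT exon 1 Q103 fused to GFP, induced by tebufenozide at 100 nM final. Compounds titrated; aggregates sized 1–25 µm scored on a 488 nm laser cytometer.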
Tau fluor cs: counter-screen for tau fibril formation inhibitors; tau K18 P301L Alexa594 fluorescence, heparin fibrillization; Potency, µM (series often up to 57.7 µM), without a hit: top-dose activity change, negative = decrease; hit rate 0.93% among 280,000; AID 1463; also: % is scaled to controls: 0 for no effect and ±100 for the full control effect; nearly all actives have a fitted effect of over 55% in size
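Human tau K18 P301L (15 uM unlabeled, 0.24 uM Alexa 594-labeled) in 100 mM sodium acetate pH 7 with 20 uM heparin, 6 hr at 37 C. ThT 30 uM added, 1 hr ambient; Alexa 594 FP and total fluorescence read at 555/632 nm.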
Tau FP inhib: blocks human tau fibril formation measured by polarization | Potency, µM (highest dose often 57.7 µM), without a hit: at the top dose activity, negative = inhibition, actives largely listed as inhibitors | P10636 | hit rate 0.39% among 280,000 | K18 P301L tau heparin fibrillization, Alexa594 FP, 6 h; also: % is scaled to controls: 0 for no effect and ±100 for the full control effect; nearly all actives have a fitted effect of over 55% in size
Target sequence (P10636 561-689 P618L limits assumed): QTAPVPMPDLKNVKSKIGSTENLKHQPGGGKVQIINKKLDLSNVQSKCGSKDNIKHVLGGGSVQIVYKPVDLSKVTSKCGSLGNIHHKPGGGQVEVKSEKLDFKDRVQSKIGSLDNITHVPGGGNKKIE
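Steps: dispense K18 P301L tau (15 uM plus 0.24 uM Alexa 594 tracer, final) in pH 7 sodium acetate; add compound; add heparin (20 uM final); incubate 6 hr, 37 C; add ThT (30 uM final); after 1 hr ambient, read FP.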
Tau ThT inhib: inhibitors of human tau fibril formation, thioflavin T binding; recombinant tau K18 P301L (four-repeat tau fragment), heparin-induced fibrillization, ThT fluorescence; Potency, µM (top dose mostly 57.4 µM), without a hit: at the highest dose activity, negative = inhibition, hits mostly inhibitors; hit rate 2.1% among 270,000; AID 1460; also: % is scaled to controls: 0 for no effect and ±100 for the full control effect; nearly all actives have a fitted effect of over 55% in size
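Heparin-induced fibrillization of the P301L-mutant K18 repeat-domain fragment of human tau was followed by ThT binding in quantitative high-throughput format.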
* hit, by the source's call; u = inconclusive; x = no result given; [ ] = another dose, or the depositor's remark. Calls follow the shape of the dose curve; as a rule, active = well fitted curve in the direction sought with a large enough effect; inconclusive = small, poorly fitted or top-dose-only effect, or another doubt; inactive = no such curve, though single readings can be large; an effect the other way counts as inactive or inconclusive. Potency is read from the fitted curve at half-maximal effect.

SMILES	HTT cytoprotect	HttQ103 aggreg	Tau fluor cs	Tau FP inhib	Tau ThT inhib
Oc1ccc2ccccc2c1C=Nc1ccccc1-c1nc2ccccc2[nH]1	-11%	-35%	u	-4%	28µM*
O=C(Nc1ccc(OC(F)F)cc1)Nc1cccc(C(F)(F)F)c1	-25%[10 µM]	u	u	25µM*	-5%
COc1ccc(CN(C)C(=O)CCl)cc1	u	13µM*	-5%	4%	-11%
CC(C)(C)OC(=O)[C@H](Cc1ccccc1)NC(=O)c1[nH]cnc1C(=O)Nc1cccc(Cl)c1	8%[10 µM]	15%[9.22 µM]	u	22µM*	16%
Cc1[nH]n2c(=O)c3c(nc2c1-c1ccc(F)cc1)CCCC3	26%[10 µM]	-15%[9.22 µM]	2%	4%	0%
CC(=O)c1ccc2c(c1)C1C=CCC1C(C(=O)O)N2 (stereo not given)	-38%[10 µM]	-31%[9.22 µM]	14%	2%	11%
O=C(C[n+]1ccc(C(=O)N/N=C/c2ccc(OCc3ccccc3)cc2)cc1)c1ccccc1	-33%	-4%	u	0%	6.3µM*
COc1ccc(N2CCC(CNC(=O)Nc3ccc(OC)cc3OC)C2)cc1 (stereo not given)	-2%	19%	u	-6%	14µM*
CCCc1ccc(Oc2cn[nH]c2-c2ccc(O)cc2O)cc1	-8%[10 µM]	u	6.3µM*[quencher]	u	u
N#CC1=C(N)Oc2n[nH]c(-c3cccnc3)c2C1c1ccc([N+](=O)[O-])o1 (stereo not given)	-172%	u	u	u	13µM*
COc1cccc(CNC(=O)Cc2csc3ccccc23)c1OC	x	x	-7%	8%	-1%
CCOc1ccc2nc(N3C(=O)/C(=C/c4ccc(Cl)cc4)NC3=S)sc2c1	-9%[10 µM]	-17%	u	-8%	4.5µM*
COc1ccc(C(=O)NC(=S)Nc2ccc(N3CCCC3)cc2)cc1	x	13%	-22%	2%	u
COC(=O)c1ccc(NC(=O)Nc2ccc(OC)c(OC)c2)cc1	x	6%	u	16%	u
Cc1ccc(N=C2NC(=O)/C(=C/c3cccn3C)S2)cc1	-32%[10 µM]	9%[9.22 µM]	u	3%	6.3µM*
CCN(Cc1ccccc1)Cc1c(O)ccc2c(=O)c(-c3ccccc3OC)c(C(F)(F)F)oc12	x	x	-7%	3%	-11%
CCC(=O)OCCNc1cc(Sc2nc3ccccc3s2)c2nonc2c1[N+](=O)[O-]	-151%	u	u	-12%	7.9µM*
CCC(Sc1nnc(C)n2c1cc1occc12)C(=O)Nc1ccccc1F (stereo not given)	x	x	-15%	3%	u
CCOC(=O)c1ccc(COC(=O)CCc2nc3ccccc3[nH]c2=O)o1	-7%[10 µM]	2.8µM*	9%	5%	5%
CC(C)CNC(=O)COC(=O)c1c2c(nc3ccccc13)/C(=C/c1cccs1)CC2	-19%[10 µM]	5.6µM*	u	-7%	u
CC(C)[C@@H](C)/C=C\[C@@H](C)[C@@H]1CC[C@H]2C3=CC=C4C[C@@H](O)CC[C@]4(C)[C@H]3CC[C@]21C	-6%[10 µM]	x	x	x	x
COc1ccccc1N1CCN(S(=O)(=O)c2ccc3c4c(cccc24)C(=O)N3C)CC1	-4%[10 µM]	-20%	-11%	0%	-2%
COc1ccc(N=Nc2ccc(N)nc2N)cc1	-2%[10 µM]	11%[9.22 µM]	u	u	2.5µM*
Cc1ccccc1C(=O)N/N=C/c1ccc([N+](=O)[O-])s1	-58%	25µM*	-17%	-2%	u
CCOc1ccc(C(=O)c2ccc(O)c(O)c2O)cc1	x	x	u	u	22µM*
Nc1nn2c(-c3ccccc3)cc(=O)[nH]c2c1N=Nc1ccc(Br)cc1	-20%[1.9 µM]	-19%[9.22 µM]	-23%	9%	2.2µM*
CCN(CC)c1ccc(/C=N/Nc2ccc(C)cc2)c(O)c1	35%[10 µM]	11%	u	-15%	25µM*
COc1ccc(Nc2nc(-c3ccccc3F)nc3ccccc23)cc1OC	x	x	10µM*[quencher]	15%	u

Bioassay records: PubChem BioAssay, National Center for Advancing Translational Sciences (NCATS)
